Measurements published in PubChem BioAssay (NCI).
The panel holds about 79,000 compounds, 15% with a hit somewhere; the sample as a whole holds those more often. Calls of active or inactive are those of the source. No stated cut-off is given here; in the data, active means growth inhibition above about 70%; inactive means the rest.

What was measured:
[1] = NCI Yeast Anticancer Drug Screen. Data for the rad52 strain (AID 147);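 further: 0% = growth of vehicle-treated control cultures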; details: S. cerevisiae rad52 mutant growth inhibition, active compounds read high
Method in brief: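 Here a repair-compromised yeast strain receives each compound; its growth is then quantified and normalised to vehicle-only controls.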

[2] = NCI Yeast Anticancer Drug Screen. Data for the rad50EPP+ strain (AID 151);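 further: 0% = growth of vehicle-treated control cultures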; details: S. cerevisiae rad50 mutant strain, active compounds read high
Method in brief: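 Read-out is yeast growth inhibition relative to vehicle; cells used were the rad50EPP+ strain.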

[3] = NCI Yeast Anticancer Drug Screen. Data for the mgt1 strain (AID 153); details: S. cerevisiae mgt1 mutant growth inhibition, active compounds read high
Method in brief: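 Measured: inhibition of mgt1 yeast growth by compound, normalized to vehicle-treated cultures.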

[4] = NCI Yeast Anticancer Drug Screen. Data for the rad50 strain (AID 155);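 further: 0% = growth of vehicle-only cultures of the same strain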; details: S. cerevisiae rad50 strain growth inhibition, active compounds read high
Method in brief: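 Growth of the mutant yeast was measured after compound exposure and referenced to vehicle-treated cultures.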

[5] = NCI Yeast Anticancer Drug Screen. Data for the mec2-1 strain (AID 157); details: S. cerevisiae mec2-1 strain, active compounds read high
Method in brief: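 Using mec2-1 yeast: add compound, measure growth, express inhibition versus vehicle-treated cultures.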

[6] = NCI Yeast Anticancer Drug Screen. Data for the rad14 strain (AID 159);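 further: 0% = growth of vehicle-treated control cultures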; details: S. cerevisiae rad14 strain growth inhibition, active compounds read high
Method in brief: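 Here, inhibition of yeast growth was measured after compound exposure, using a strain with a genetic defect in DNA damage repair and vehicle-treated cultures as the reference.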

[7] = NCI Yeast Anticancer Drug Screen. Data for the sgs1 mgt1 strain (AID 161);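 further: 0% = growth of cultures given vehicle only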; details: S. cerevisiae sgs1 mgt1 strain, active compounds read high
Method in brief: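 This yeast growth screen uses a strain with defined DNA-repair lesions; compound-treated growth is compared with vehicle-treated growth.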

[8] = NCI Yeast Anticancer Drug Screen. Data for the CLN2oe strain (AID 163);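 further: 0% = growth of vehicle-only control cultures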; details: S. cerevisiae CLN2oe strain, active compounds read high
Method in brief: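 Whole-cell yeast growth assay. A strain engineered for altered cell-cycle control received compound, and inhibition relative to vehicle-treated cultures was recorded.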

[9] = NCI Yeast Anticancer Drug Screen. Data for the cln2 rad14 strain (AID 165);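 further: 0% = growth equal to vehicle treated cultures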; details: S. cerevisiae cln2 rad14 strain, active compounds read high
Method in brief: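 Yeast strain cln2 rad14, bearing defects in cell cycle control and DNA repair, serves as the test system; values reflect growth inhibition compared with vehicle.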

[10] = NCI Yeast Anticancer Drug Screen. Data for the bub3 strain (AID 167); details: S. cerevisiae bub3 mutant strain, active compounds read high
Method in brief: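 Whole-cell yeast assay. The mutant strain was incubated with compounds, and growth inhibition was determined by comparison with vehicle-treated cells.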

[11] = NCI Yeast Anticancer Drug Screen. Data for the wt2 strain (AID 169);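 further: 0% = growth of vehicle-treated yeast cultures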; details: S. cerevisiae wt2 strain growth inhibition, active compounds read high
Method in brief: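 Treated yeast vs. vehicle-treated yeast: growth inhibition determined.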

[12] = NCI Yeast Anticancer Drug Screen. Data for the mlh1 strain (AID 171);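 further: 0% = growth of vehicle-treated control cultures of the same strain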; details: S. cerevisiae mlh1 strain growth inhibition, active compounds read high
Method in brief: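 A yeast strain with a defined genetic lesion serves as the test organism. Cultures receive compound or vehicle, and growth is measured.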

[13] = NCI Yeast Anticancer Drug Screen. Data for the sgs1 strain (AID 173);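 further: 0% = growth of vehicle-only control cultures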; details: S. cerevisiae sgs1 mutant, active compounds read high
Method in brief: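 A genetically defined yeast mutant is incubated with the test compound, and its growth is compared to that of the same strain given vehicle.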

[14] = NCI Yeast Anticancer Drug Screen. Data for the mlh1 rad18 strain (AID 175); details: S. cerevisiae mlh1 rad18 strain growth inhibition, active compounds read high
Method in brief: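 Steps: expose repair-defective yeast to compound; measure growth; express inhibition against vehicle-treated controls.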

[15] = NCI Yeast Anticancer Drug Screen. Data for the rad18 strain (AID 177); details: S. cerevisiae rad18 mutant growth inhibition, active compounds read high
Method in brief: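 Measured value is growth inhibition of a yeast strain bearing a DNA repair alteration, referenced to vehicle-treated cells.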

[16] = NCI Yeast Anticancer Drug Screen. Data for the wt1 strain (AID 149);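 further: 0% = growth of vehicle-treated wt1 cultures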; details: S. cerevisiae wt1 strain (SPY 50644) growth inhibition, active compounds read high
Method in brief: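 Measured: growth of wt1 yeast under compound versus vehicle treatment, reported as inhibition.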

[17] = at 5.0 µM (retest, dose inferred, filed as 0.5)
[18] = at 50.0 µM (retest, dose inferred, filed as 5.0)

Measured: growth inhibition

CN(C)CCCn1c2c3ccccc3ccc2c2oc(=O)c3ccccc3c21
active: [1]; at 11.0 µM 86% | [1]; at 33.0 µM 97% | [1]; at 100.0 µM 98% | [2]; at 11.0 µM 95% | [2]; at 33.0 µM 98% | [2]; at 100.0 µM 98% | [3]; at 33.0 µM 92% | [3]; at 100.0 µM 98% | [4]; at 11.0 µM 91% | [4]; at 33.0 µM 97% | [4]; [18] 98% | [4]; at 50.0 µM 99% | [4]; at 100.0 µM 98% | [5]; at 33.0 µM 88% | [5]; [18] 98% | [5]; at 50.0 µM 98.8% | [5]; at 100.0 µM 96% | [6]; at 33.0 µM 83% | [6]; at 100.0 µM 98% | [7]; [18] 75% | [7]; at 50.0 µM 98.7% | [8]; at 33.0 µM 86% | [8]; at 100.0 µM 97% | [9]; [18] 97% | [9]; at 50.0 µM 98.4% | [10]; at 33.0 µM 87% | [10]; [18] 98% | [10]; at 50.0 µM 99.2% | [10]; at 100.0 µM 98% | [11]; at 33.0 µM 93% | [11]; at 100.0 µM 97% | [12]; at 33.0 µM 90% | [12]; at 100.0 µM 98% | [13]; at 33.0 µM 85% | [13]; at 100.0 µM 96% | [14]; [18] 98% | [14]; at 50.0 µM 99.2% | [15]; at 33.0 µM 93% | [15]; at 100.0 µM 98%
inactive: [1]; at 1.2 µM 3% | [1]; at 3.7 µM 33% | [2]; at 1.2 µM 13% | [2]; at 3.7 µM 58% | [3]; at 1.2 µM 13% | [3]; at 3.7 µM 33% | [3]; at 11.0 µM 53% | [4]; at 1.2 µM 0% | [4]; at 3.7 µM 45% | [4]; [17] 22% | [5]; at 1.2 µM 0% | [5]; at 3.7 µM 28% | [5]; [17] 21% | [5]; at 11.0 µM 48% | [6]; at 1.2 µM -6% | [6]; at 3.7 µM 10% | [6]; at 11.0 µM 30% | [7]; [17] -9% | [8]; at 1.2 µM 3% | [8]; at 3.7 µM 14% | [8]; at 11.0 µM 44% | [9]; [17] -17% | [10]; at 1.2 µM 20% | [10]; at 3.7 µM 11% | [10]; [17] 12% | [10]; at 11.0 µM 23% | [11]; at 1.2 µM -22% | [11]; at 3.7 µM -9% | [11]; at 11.0 µM 50% | [12]; at 1.2 µM 22% | [12]; at 3.7 µM 30% | [12]; at 11.0 µM 53% | [13]; at 1.2 µM 0% | [13]; at 3.7 µM -2% | [13]; at 11.0 µM 34% | [14]; [17] -1% | [15]; at 1.2 µM -10% | [15]; at 3.7 µM -2% | [15]; at 11.0 µM 47%

Cc1ccnc2c(O)cccc12
active: [1]; at 3.7 µM 96% | [1]; at 11.0 µM 96% | [1]; at 33.0 µM 99% | [1]; at 100.0 µM 99% | [16]; at 11.0 µM 76% | [16]; at 33.0 µM 93% | [16]; at 100.0 µM 98% | [3]; at 3.7 µM 73% | [3]; at 11.0 µM 91% | [3]; at 33.0 µM 99% | [3]; at 100.0 µM 99% | [4]; at 3.7 µM 97% | [4]; at 11.0 µM 98% | [4]; at 33.0 µM 99% | [4]; [18] 99% | [4]; at 50.0 µM 98.2% | [4]; at 100.0 µM 99% | [5]; at 3.7 µM 98% | [5]; at 11.0 µM 100% | [5]; at 33.0 µM 100% | [5]; [18] 98% | [5]; at 50.0 µM 97.3% | [5]; at 100.0 µM 100% | [6]; at 11.0 µM 83% | [6]; at 33.0 µM 98% | [6]; at 100.0 µM 99% | [7]; [17] 73% | [7]; [18] 99% | [7]; at 50.0 µM 97.8% | [8]; at 3.7 µM 98% | [8]; at 11.0 µM 99% | [8]; at 33.0 µM 100% | [8]; at 100.0 µM 99% | [9]; [18] 96% | [9]; at 50.0 µM 97.5% | [10]; at 11.0 µM 98% | [10]; at 33.0 µM 99% | [10]; [18] 99% | [10]; at 50.0 µM 97.9% | [10]; at 100.0 µM 99% | [11]; at 11.0 µM 80% | [11]; at 33.0 µM 84% | [11]; at 100.0 µM 97% | [12]; at 3.7 µM 99% | [12]; at 11.0 µM 99% | [12]; at 33.0 µM 100% | [12]; at 100.0 µM 99% | [13]; at 11.0 µM 98% | [13]; at 33.0 µM 99% | [13]; at 100.0 µM 99% | [14]; [17] 87% | [14]; [18] 99% | [14]; at 50.0 µM 98.7% | [15]; at 11.0 µM 97% | [15]; at 33.0 µM 99% | [15]; at 100.0 µM 99%
inactive: [1]; at 1.2 µM 3% | [16]; at 1.2 µM -5% | [16]; at 3.7 µM 19% | [3]; at 1.2 µM -8% | [4]; at 1.2 µM 6% | [4]; [17] 24% | [5]; at 1.2 µM 31% | [5]; [17] -1% | [6]; at 1.2 µM 0% | [6]; at 3.7 µM 24% | [8]; at 1.2 µM 24% | [9]; [17] 22% | [10]; at 1.2 µM -6% | [10]; at 3.7 µM 47% | [10]; [17] 41% | [11]; at 1.2 µM -8% | [11]; at 3.7 µM 25% | [12]; at 1.2 µM 14% | [13]; at 1.2 µM -13% | [13]; at 3.7 µM 59% | [15]; at 1.2 µM -3% | [15]; at 3.7 µM 60%
